Where “and” joins values, the source holds several entries; their conditions need not be identical. Identical values can stand only once. A structure can be active in one record and inactive in another. Calls of active or inactive are those of the source. Where a call stands in place of a potency, no number is given. Unless noted, the call rests on the fitted dose curve; in most records, active means well fitted curve in the direction sought with a large enough effect in the repeat runs; inconclusive means weak or mixed curves; inactive means no such curve, though single readings can be large; an effect the other way counts as inactive or inconclusive.
What was measured:
[1] = qHTS assay for small molecule agonists of the p53 signaling pathway (AID 651631; calls by dose curve; further: nearly all actives have a fitted effect of over 15% in size; further: potency means the concentration at half of the fitted maximal effect)
Procedure, shortened: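 Read-out is beta-lactamase FRET fluorescence measured 2 h after substrate addition at room temperature, in HCT-116 cells with a p53 response element-driven reporter exposed to compounds for 16 h at 37 °C.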

[2] = qHTS assay for small molecules that induce genotoxicity in human embryonic kidney cells expressing luciferase-tagged ATAD5 (AID 651632); further: nearly all actives have a fitted effect of over 15% in size; further: potency means the concentration at half of the fitted maximal effect
Procedure, shortened: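 A rise in luciferase signal from ATAD5-tagged HEK293T cells marks genetic stress. Cells were exposed to compounds for 16 hr at 37C, 5% CO2, then luciferase was quantified after a 30 min room-temperature incubation with Amplite.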

[3] = qHTS assay for small molecule agonists of the p53 signaling pathway - cell viability (AID 651633; calls by dose curve; further: nearly all actives have a fitted effect of over 30% in size; further: potency means the concentration at half of the fitted maximal effect)
Procedure, shortened: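 Viability counter-read: CellTiter-Glo luminescence (30 min, room temperature) in the same p53RE-bla plates. These plates had been exposed to compounds for 16 h at 37 C.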

[4] = qHTS assay for small molecules that induce genotoxicity in human embryonic kidney cells expressing luciferase-tagged ATAD5 - cell viability (AID 651634; calls by dose curve; further: nearly all actives have a fitted effect of over 25% in size; further: potency means the concentration at half of the fitted maximal effect)
Procedure, shortened: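 Cytotoxicity counter-readout: after 15.5 hr compound treatment at 37C, live-cell protease activity in ATAD5-luciferase HEK293T cells measured by CellTiter-Fluor fluorescence, 30 min development at 37C.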

[5] = qHTS assay for small molecule disruptors of the mitochondrial membrane potential - cell viability (AID 720634; calls by dose curve;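 further: human HepG2 liver cancer cells; nearly all actives have a fitted effect of over 20% in size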)
Procedure, shortened: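 Cytotoxicity was quantified from ATP content by CellTiter-Glo luminescence in the same wells as the MMP dye read-out. HepG2 (2,000 cells/well) were plated overnight and exposed to compounds for 1 hr at 37 C.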

[6] = qHTS assay to test for compound auto fluorescence at 535 nm (green) in HepG2 cells (AID 720675)
[7] = qHTS assay to test for compound auto fluorescence at 590 nm (red) in HEK293 cells (AID 720679)
Procedure, shortened: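 Red autofluorescence, HEK293 cells: 2,000 cells/well; attach 4-5 hr 37C; add 23 nL cpd or DMSO; incubate o/n 37C 5% CO2; read Ex540/Em590; Rose Bengal sodium reference.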

[8] = qHTS assay to test for compound auto fluorescence at 535 nm (green) in HEK293 cells (AID 720680)
[9] = qHTS assay to test for compound auto fluorescence at 460 nm (blue) in HEK293 cell free culture (AID 720681)
Procedure, shortened: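 Blue fluorescence (Ex 405/Em 460 nm, triamterene-equivalent) was read immediately after pin transfer of compound or DMSO into medium (DMEM, 10% FBS) without cells.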

[10] = qHTS assay to test for compound auto fluorescence at 535 nm (green) in HEK293 cell free culture (AID 720682)
Procedure, shortened: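 Fluorescein serves as the green reference fluorophore; each compound's intrinsic emission at 535 nm (excitation 485 nm) is reported as an equivalent amount of that dye, measured in serum-containing DMEM without cells.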

[11] = qHTS assay to test for compound auto fluorescence at 590 nm (red) in HEK293 cell free culture (AID 720683)
Procedure, shortened: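 Red-channel autofluorescence of compounds in culture medium (DMEM, 10% FBS), no cells, measured at 540/590 nm. Rose Bengal sodium is the reference fluorophore for equivalence.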

[12] = qHTS assay to test for compound auto fluorescence at 590 nm (red) in HepG2 cell free culture (AID 720684)
Procedure, shortened: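 Cell-free; medium MEM + 10% FBS; compound or DMSO added by pintool; read Ex 540/Em 590 nm; Rose Bengal sodium as red reference fluorophore.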

[13] = qHTS assay to test for compound auto fluorescence at 460 nm (blue) in HepG2 cell free culture (AID 720685)
Procedure, shortened: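 Cell-free plates of MEM plus 10% FBS received 23 nL compound or DMSO vehicle; blue-channel (405/460 nm) intensity scored against triamterene as reference fluorophore.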

[14] = qHTS assay to test for compound auto fluorescence at 535 nm (green) in HepG2 cell free culture (AID 720686)
[15] = qHTS assay to test for compound auto fluorescence at 460 nm (blue) in HepG2 cells (AID 720687)
Procedure, shortened: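 Blue-channel autofluorescence (Ex/Em 405/460 nm, triamterene-equivalent) was measured after 1 hr compound exposure at 37 C, 5% CO2. Cells were HepG2, plated overnight at 37 C in MEM plus 10% FBS.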

[16] = molecular target: Glucocorticoid receptor (Homo sapiens) (UniProt P04150); assay: qHTS assay to identify small molecule agonists of the glucocorticoid receptor (GR) signaling pathway (AID 720691; active means well fitted activation curve with a large enough effect in the signal ratio in the repeat runs, not every such curve was filed as active; inconclusive means weak or mixed curves, or effect the other way; inactive means no such curve, though single readings can be large or run the other way; the % refers to the signal ratio; further: potency means the concentration at half of the fitted maximal effect); conditions: GR-bla HeLa, beta-lactamase reporter ratio, 18 h
Procedure, shortened: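 Agonist-mode qHTS in HeLa cells stably expressing a glucocorticoid-response-element beta-lactamase reporter. Fluorescence intensity read with FRET substrate (2 h, room temperature) after 18 h compound treatment at 37 C.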

[17] = qHTS assay for small molecule disruptors of the mitochondrial membrane potential (AID 720635); further: potency means the concentration at half of the fitted maximal effect
Procedure, shortened: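 Mitochondrial membrane potential tracked with Mito-MPS dye, red aggregates (ex 540/em 590 nm) against green monomers (ex 490/em 535 nm). Compound treatment 1 hr at 37C, dye 30 min in HepG2.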

[18] = qHTS assay to test for compound auto fluorescence at 590 nm (red) in HepG2 cells (AID 720674)
Procedure, shortened: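 Red autofluorescence (Ex/Em 540/590 nm, Rose Bengal sodium equivalents) was measured in HepG2 cells, 2,000 per well in MEM plus 10% FBS, plated overnight at 37 C. Readings were taken 1 hr after adding 23 nL compound or DMSO, at 37 C and 5% CO2.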

[19] = qHTS assay to test for compound auto fluorescence at 460 nm (blue) in HEK293 cells (AID 720678)
Procedure, shortened: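 Intrinsic compound fluorescence is recorded in live HEK293 cultures after overnight incubation at 37C, 5% CO2, using excitation 405 nm and emission 460 nm. Values are referenced to triamterene.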

[20] = molecular target: Glucocorticoid receptor (Homo sapiens) (UniProt P04150); assay: qHTS assay to identify small molecule antagonists of the glucocorticoid receptor (GR) signaling pathway (AID 720692; active means well fitted inhibition curve with a large enough effect in the signal ratio in the repeat runs, not every such curve was filed as active; inconclusive means weak or mixed curves, or effect the other way; inactive means no such curve, though single readings can be large or run the other way; the % refers to the signal ratio)
Procedure, shortened: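 Inhibition of dexamethasone-driven (5 nM final) beta-lactamase expression was measured in GRE-reporter HeLa cells over 18 h at 37C. Fluorescence was read after 2 h with the B/G FRET substrate at room temperature.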

[21] = activation: at 62.4 µM (top of the series)

Chain of Glucocorticoid receptor (Homo sapiens) (P04150 whole entry, looked up): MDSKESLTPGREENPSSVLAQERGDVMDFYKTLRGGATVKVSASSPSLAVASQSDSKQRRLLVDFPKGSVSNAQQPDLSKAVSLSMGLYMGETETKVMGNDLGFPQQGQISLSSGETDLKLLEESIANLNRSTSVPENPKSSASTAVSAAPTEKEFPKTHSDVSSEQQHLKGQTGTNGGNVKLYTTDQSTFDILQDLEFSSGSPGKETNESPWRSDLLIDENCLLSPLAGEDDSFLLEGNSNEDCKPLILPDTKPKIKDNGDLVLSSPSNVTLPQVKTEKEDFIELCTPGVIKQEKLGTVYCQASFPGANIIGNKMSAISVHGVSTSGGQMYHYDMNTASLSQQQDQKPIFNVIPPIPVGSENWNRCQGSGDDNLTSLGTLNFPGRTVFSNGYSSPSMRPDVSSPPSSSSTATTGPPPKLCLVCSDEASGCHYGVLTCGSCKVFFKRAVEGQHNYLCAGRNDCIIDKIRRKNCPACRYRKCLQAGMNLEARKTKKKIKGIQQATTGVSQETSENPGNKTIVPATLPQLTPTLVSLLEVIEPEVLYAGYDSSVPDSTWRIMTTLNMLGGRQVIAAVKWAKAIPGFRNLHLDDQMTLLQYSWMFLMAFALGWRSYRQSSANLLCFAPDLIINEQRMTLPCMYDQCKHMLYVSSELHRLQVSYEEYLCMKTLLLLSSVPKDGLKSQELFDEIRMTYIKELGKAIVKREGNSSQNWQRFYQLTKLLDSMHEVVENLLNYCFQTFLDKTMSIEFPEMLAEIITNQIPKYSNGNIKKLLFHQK

NC(=O)NS(=O)(=O)c1ccc(N)cc1
Potency [1]: inactive
Potency [2]: inactive
Potency [3]: inactive
Potency [4]: inactive
Potency [5]: inactive
Potency [6]: inactive
Potency [7]: inactive
outcome [8]: inactive
Potency [9]: inactive
outcome [10]: inactive
Potency [11]: inactive
Potency [12]: inactive
Potency [13]: inactive
Potency [14]: inactive
Potency [15]: inactive
Potency [16, 21]: inactive

O=c1[nH]cnc2nc[nH]c12
Potency [1]: inactive
Potency [2]: inactive
Potency [3]: inactive
Potency [4]: inactive
Potency [5]: inactive
Potency [17]: inactive
Potency [18]: inactive
Potency [6]: inactive
Potency [7]: inactive
outcome [8]: inactive
Potency [9]: inactive
outcome [10]: inactive
Potency [11]: inactive
Potency [12]: inactive
Potency [13]: inactive
Potency [14]: inactive
Potency [15]: inactive

NC(=O)CC[C@@H]1NC(=O)[C@H](Cc2ccccc2)NC(=O)[C@H](Cc2ccc(O)cc2)NC(=O)CCSSC[C@@H](C(=O)N2CCC[C@H]2C(=O)N[C@@H](CCCN=C(N)N)C(=O)NCC(N)=O)NC(=O)[C@H](CC(N)=O)NC1=O
Potency [1]: inactive
Potency [2]: inactive
Potency [3]: inactive
Potency [4]: inactive
Potency [5]: inactive
Potency [17]: inactive
Potency [18]: inactive
Potency [6]: inactive
Potency [7]: inactive
outcome [8]: inactive
Potency [9]: inactive
outcome [10]: inactive
Potency [11]: inactive
Potency [12]: inactive
Potency [13]: inactive
Potency [14]: inactive
Potency [15]: inactive

C=C(C)C(=O)OCC[N+](C)(C)C
Potency [1]: inactive
Potency [2]: inactive
Potency [3]: inactive
Potency [4]: inactive
Potency [5]: inactive
Potency [6]: inactive
Potency [19]: inactive
Potency [7]: inactive
outcome [8]: inactive
Potency [9]: inactive
outcome [10]: inactive
Potency [11]: inactive
Potency [12]: inactive
Potency [13]: inactive
Potency [14]: inactive
Potency [15]: inactive
Potency [16, 21]: inactive
Potency [20]: inactive

CNC(=O)c1ccccc1
Potency [1]: inactive
Potency [2]: inactive
Potency [3]: inactive
Potency [4]: inactive
Potency [5]: inactive
Potency [17]: inactive
Potency [18]: inactive
Potency [6]: inactive
Potency [19]: inactive
outcome [8]: inactive
Potency [9]: inactive
outcome [10]: inactive
Potency [11]: inactive
Potency [12]: inactive
Potency [13]: inactive
Potency [14]: inactive
Potency [15]: inactive

CCOC(=O)/C=C(C)/C=C/C=C(C)/C=C/c1c(C)cc(OC)c(C)c1C
Potency [1]: 21.1 µM (active)
Potency [2]: inactive
Potency [3]: inactive
Potency [4]: inactive
Potency [5]: inactive
Potency [18]: inactive
Potency [6]: inactive
Potency [19]: inactive
Potency [7]: inactive
outcome [8]: inactive
Potency [9]: inactive
outcome [10]: inactive
Potency [11]: inactive
Potency [12]: inactive
Potency [13]: inactive
Potency [14]: inactive
Potency [15]: inactive
Potency [20]: inactive

[O-][n+]1ccccc1SSc1cccc[n+]1[O-]
Potency [1]: 2.66 µM (active)
Potency [2]: 2.66 µM (active)
Potency [3]: inactive
Potency [4]: 7.5 µM (active)
Potency [5]: inactive
Potency [17]: 668 nM (active)
Potency [18]: inactive
Potency [6]: inactive
Potency [19]: inactive
Potency [7]: inactive
outcome [8]: inactive
Potency [9]: inactive
outcome [10]: inactive
Potency [11]: inactive
Potency [12]: inactive
Potency [13]: inactive
Potency [14]: inactive
Potency [15]: inactive

O=C(Nc1cccc(C(F)(F)F)c1)c1cc(Br)cc(Br)c1O
Potency [1]: 5.31 µM (active) and 1.72 µM (active)
Potency [2]: inactive
Potency [3]: 473 nM (active) and 686 nM (active)
Potency [4]: 13.3 µM (active)
Potency [17]: 335 nM (active) and 109 nM (active)
Potency [18]: inactive
Potency [6]: inactive
outcome [8]: inactive
Potency [9]: inactive
outcome [10]: inactive
Potency [11]: inactive
Potency [12]: inactive
Potency [13]: inactive
Potency [14]: inactive
Potency [15]: inactive
activation [16, 21]: 9.27% [inconclusive] (active)
activation ([16]; at 62.4 µM (top of the series)): 10.1% (inactive)

Clc1ccc2nsnc2c1NC1=NCCN1
Potency [1]: inactive
Potency [3]: inactive
Potency [4]: inactive
Potency [5]: inactive
Potency [17]: inactive
Potency [18]: inactive
Potency [6]: inactive
Potency [19]: inactive
Potency [7]: inactive
outcome [8]: inactive
Potency [9]: inactive
outcome [10]: inactive
Potency [11]: inactive
Potency [12]: inactive
Potency [13]: inactive
Potency [14]: inactive
Potency [15]: inactive
Potency [20]: inactive

Cc1cccc(S(=O)(=O)O)c1C
Potency [1]: inactive
Potency [2]: inactive
Potency [3]: inactive
Potency [4]: inactive
Potency [5]: inactive
Potency [18]: inactive
Potency [6]: inactive
Potency [19]: inactive
outcome [8]: inactive
Potency [9]: inactive
outcome [10]: inactive
Potency [11]: inactive
Potency [12]: inactive
Potency [13]: inactive
Potency [14]: inactive
Potency [15]: inactive
Potency [20]: inactive

O=C1Cc2cc(CCN3CCN(c4nsc5ccccc45)CC3)c(Cl)cc2N1
Potency [1]: inactive
Potency [2]: inactive
Potency [3]: inactive and 23.7 µM (active)
Potency [5]: inactive
Potency [17]: inactive
Potency [6]: inactive
outcome [8]: inactive
Potency [9]: inactive
outcome [10]: inactive
Potency [11]: inactive
Potency [12]: inactive
Potency [13]: inactive
Potency [14]: inactive
Potency [15]: inactive
Potency [16, 21]: 21.3 µM (active)
Potency [20]: inactive

CS(=O)(=O)CCNCc1ccc(-c2ccc3ncnc(Nc4ccc(OCc5cccc(F)c5)c(Cl)c4)c3c2)o1
Potency [1]: inactive
Potency [2]: inactive
Potency [3]: inactive
Potency [4]: inactive
Potency [5]: inactive
Potency [17]: inactive
Potency [18]: inactive
Potency [6]: inactive
Potency [19]: inactive
Potency [7]: inactive
outcome [8]: inactive
Potency [9]: inactive
outcome [10]: inactive
Potency [11]: inactive
Potency [12]: inactive
Potency [13]: inactive
Potency [14]: inactive
Potency [15]: inactive

Clc1ccc2cc3ccccc3cc2c1
Potency [1]: 54.4 µM (active)
Potency [2]: inactive
Potency [3]: inactive
Potency [4]: inactive
Potency [5]: inactive
Potency [18]: inactive
Potency [6]: inactive
Potency [19]: inactive
outcome [8]: inactive
Potency [9]: inactive
outcome [10]: inactive
Potency [11]: inactive
Potency [12]: inactive
Potency [13]: inactive
Potency [14]: inactive
Potency [15]: inactive
